# Screening results deposited in PubChem BioAssay by National Center for Advancing Translational Sciences (NCATS).
# IL1B secr inh – qHTS for Inhibitors of Inflammasome Signaling: IL-1-beta AlphaLISA Primary Screen; THP-1 LPS/ATP IL-1B secretion, AlphaLISA, 16 h; active compounds read low; activity change, % at 57.5 µM; 360,000 tested, 4.7% active; AID 743279, 2014; in the data active = activity change below about -50%; inconclusive = mostly about -30% to -49%
#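 Secreted IL-1B measured by AlphaLISA bead assay after 16 h compound exposure of THP-1 cells; compounds (final up to 57.5 uM) added 1 h before LPS (250 ng/mL) and ATP (1.25 mM) stimulation; lower signal means less secretion.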
# HT1080 IDH1KD tx – qHTS for induction of synthetic lethality in tumor cells producing 2HG: qHTS for the HT-1080-IDH1KD cell line | HT-1080 IDH1 knockdown viability, ATP luminescence, 48 h | Potency, µM (top dose mostly 46.1 µM), inactives show at the highest dose activity, negative = toxicity, usual class: cytotoxic | 360,000 tested, 2% active;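 note: potency is the fitted concentration of half-maximal effect; 0% = DMSO wells and -100% = cell-free medium wells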
#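 Luminescent ATP read-out (CellTiter-Glo, 10 min at room temperature) after 48 h compound exposure at 37 °C gave viability of IDH1-knockdown HT-1080 cells. Activity was normalised to DMSO and cell-free wells, then fitted as concentration-response curves.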
# HT1080-NT tox – qHTS for induction of synthetic lethality in tumor cells producing 2HG: qHTS for the HT-1080-NT fibrosarcoma cell line. AID 686970, 2013. HT-1080-NT fibrosarcoma viability, CellTiter-Glo ATP luminescence, 48 h. Potency, µM (top dose mostly 46.1 µM), for inactives: at the top dose activity, negative = less viability, actives largely listed as cytotoxic. 360,000 tested, 1.6% active;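 note: NT is the 2HG producing partner of a matched IDH1 knockdown line; potency is the fitted concentration of half-maximal effect; 0% = DMSO-treated cells and -100% = media-only wells without cells; nearly all actives have a fitted effect of over 55% in size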
#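 HT-1080-NT fibrosarcoma cells (2HG-overproducing), 750 cells/well in RPMI with 5% FBS, dosed after 2 h and incubated 48 h at 37C. CellTiter-Glo luminescence normalized to DMSO and no-cell wells; concentration-response curves fitted and classed.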
# TDP1 cell CPT – qHTS for Inhibitors of human tyrosyl-DNA phosphodiesterase 1 (TDP1): qHTS in cells in presence of CPT. chicken DT40 Tdp1-/-;hTDP1 cells + 20 nM CPT, ATP luminescence, 48 h. Potency, µM (top dose mostly 46.2 µM), without a hit: at the top dose activity change, negative = growth inhibition, actives largely listed as inhibitors. 420,000 tested, 12% active. AID 686979, 2013; note: potency is the fitted concentration of half-maximal effect; nearly all actives have a fitted effect of over 55% in size
#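 Cell growth measured by CellTiter-Glo luminescence after a minimum 48 h, 37 C compound exposure with 20 nM CPT in Tdp1-knockout DT40 cells stably expressing hTDP1, seeded 400/well; qHTS titration format.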
# TDP1 cell noCPT – qHTS for Inhibitors of human tyrosyl-DNA phosphodiesterase 1 (TDP1): qHTS in cells in absence of CPT | DT40 Tdp1-/- hTDP1 cells, no CPT, ATP luminescence, 48 h | Potency, µM (top dose mostly 46.2 µM), without a hit: at the highest dose activity change, negative = growth inhibition, most hits filed as inhibitors | 420,000 tested, 15% active; note: potency is the fitted concentration of half-maximal effect; nearly all actives have a fitted effect of over 55% in size
#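 A cellular qHTS used chicken DT40 cells lacking endogenous Tdp1 but carrying stably transfected human TDP1. Compounds were applied without camptothecin, and cell growth kinetics were judged by ATP-dependent luminescence after ≥48 hr.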
# Numbers without * were called inactive; i = inactive; ? = inconclusive; · = no result shown; ! = not confirmed by another sample; [ ] = another dose, or the depositor's remark. Hits are enriched below; roughly 19% of the tested compounds scored in any of these assays. Unless noted, calls come from the whole dose curve; as a rule, active = well fitted curve in the direction sought with a large enough effect; inconclusive = small, poorly fitted or top-dose-only effect, or another doubt; inactive = no such curve, though single readings can be large; an effect the other way counts as inactive or inconclusive. Unless noted, % is set by controls: 0 for no effect and ±100 for the full control effect.
SMILES,IL1B secr inh,HT1080 IDH1KD tx,HT1080-NT tox,TDP1 cell CPT,TDP1 cell noCPT
Cn1ncc(Cl)c1C(=O)NC(=S)Nc1sc2c(c1C#N)CCCCC2,6,2%,17%,21µM*,?
COc1ccc(NC(=O)N(CCC(C)C)C(C)c2cccs2)c(OC)c1 (stereo not given),·,·,·,?,18µM*
COc1cc2oc(=O)c(CC(=O)N3CCCCC3)c(C)c2cc1OC,·,·,·,-18%,9%
Cc1ccc(NC(=O)C(=O)NCC(c2cccnc2)N2CCN(Cc3ccccc3)CC2)cc1C (stereo not given),·,·,·,16µM*,16µM*
OCCNCc1c(OCc2ccc(Cl)cc2)ccc2ccccc12,·,?,23µM*,18µM*,23µM*
CC1Cc2ccccc2N1C(=O)CSc1ncccc1C(=O)O (stereo not given),8,-1%,18%,7%,-3%
COc1ccc(C)cc1NC(=O)c1cc2c(=O)n(Cc3cccnc3)ccc2nc1C,·,·,·,-7%,-15%
C[C@]12C=CC(=O)C=C1CC[C@@H]1[C@@H]2[C@@H](O)C[C@@]2(C)[C@H]1CC[C@]2(O)C(=O)COC(=O)CCC(=O)NCCc1ccc(O)cc1,-56*,?,?,-25%,-15%
Oc1ccc(Cl)cc1-c1cc(-c2ccccc2Cl)[nH]n1,13,0%,-28%,-15%,-18%
CC(C)(C)c1cc(NC(=O)C2(C)CCN2C(=O)C2(c3ccccc3)CC2)no1 (stereo not given),9,-24%,-3%,?,21µM*
CS(=O)(=O)N(CC(=O)NCCSCc1ccccc1)c1cc(C(F)(F)F)ccc1Cl,·,·,·,21µM*,15µM*
O=C(CSc1nccn1Cc1ccc(F)cc1)NCc1ccco1,·,·,·,-13%,-6%
COc1cc(/C=N/Nc2nc3ccccc3s2)cc([N+](=O)[O-])c1O,-10,5%,-7%,?,?
CCC[n+]1c2ccccc2cc2ccccc21,-99*,?,16µM*,2.9µM*,2.6µM*
O=C(c1cccc([N+](=O)[O-])c1)N1CCCN(C(=O)c2cccc([N+](=O)[O-])c2)CC1,0,16%,3%,26%,-12%
C=CCn1c(N)c(C(=O)OC(C)(C)C)c2nc3ccccc3nc21,?,-3%,3%,21µM*,12µM*
Cc1ccc(S(=O)(=O)Nc2ccccc2N=Cc2ccc([N+](=O)[O-])cc2[N+](=O)[O-])cc1,-7,-6%,1%,26µM*,18µM*
NC1=NC[C@H](c2ccccc2)N1CCc1cc(C(F)(F)F)cc(C(F)(F)F)c1,?,?,?,18µM*,21µM*
CC1(C)CC(=O)c2cc(OCC(=O)N3CCN(c4ccccc4F)CC3)ccc2O1,-16,-9%,-1%,-15%,-16%
O=C(Nc1ccc(Cc2nc3ccccc3s2)cc1)c1ccncc1,0,-24%,-27%,?,12µM*
COc1ccc(C(=O)N2CCC3(CC2)CN(C(=O)Nc2cccc(C#N)c2)C3)cc1,·,·,·,-13%,?
CCOc1ccc(NC(=O)C(=O)NCCc2csc(-c3ccc(C(F)(F)F)cc3)n2)cc1,·,·,·,3%,1%
Cc1ccc(C)c2c1c1ccccc1n2C,·,7%,10%,2%,-3%
O=C(O)C1=NN(c2cc(Cl)c(S(=O)(=O)O)cc2Cl)C(=O)C1,-5,11%,2%,-13%,0%
O=C(Nc1cccc(C(F)(F)F)c1)c1cccnc1N1CCN(CCO)CC1,-28,-8%,-6%,10%,-19%
SMILES,IL1B secr inh,HT1080 IDH1KD tx,HT1080-NT tox,TDP1 cell CPT,TDP1 cell noCPT
Cc1cc2c(cc1C)-n1nnnc1C(N(Cc1ccccc1)Cc1ccccc1)C(=O)N2 (stereo not given),-18,-26%,-24%,?,21µM*
COCCCNC(=S)N1CCN(c2nc(-c3ccccc3)cs2)CC1,-4,-17%,?,16µM*,12µM*
Fc1ccc(/C=C2\CCCC3=C2Nc2ncnn2C3c2ccc(F)cc2)cc1 (stereo not given),-122*,6.5µM*,7.3µM*,15µM*,18µM*
COc1cccc(NC(=O)CN2CCN(S(=O)(=O)c3ccc(F)cc3)CC2)c1,-6,12%,-11%,-18%,-16%
CCOCCn1c(CN2CCN(c3cccc(Cl)c3)CC2)nc2c1c(=O)n(C)c(=O)n2C,16,-5%,-19%,7.3µM*,5.2µM*
COc1ccc(Nc2nc(C)nc3c2nnn3Cc2ccccc2)cc1OC,-11,-13%,-14%,?,23µM*
Cc1ccc(C(=O)COC(=O)c2cc(-c3ccccc3)nc3ccccc23)cc1C,·,·,·,25%,20%
CCc1ccc(-c2nc(CN3CCC(C(=O)NCc4ccco4)CC3)c(C)o2)cc1,?,2%,-2%,?,?
O=C(COC(=O)c1ccccc1Cc1ccccc1)NC1CCS(=O)(=O)C1 (stereo not given),-10,-3%,-1%,1%,-1%
CC(C)C[C@H]1CN=C(Nc2ccccc2)N1CC(C)C,22,-2%,-1%,-26%,-24%
CCOC(=O)c1c(NC(=O)Cn2nc(C(F)(F)F)cc2C)sc(C)c1C,17,-3%,-4%,?,-10%
COc1ccccc1OCC(=O)Nc1ccc(O)cc1C(=O)O,-3,-4%[9.24 µM],12%,-2%,7%
COc1ccc(N(C)S(=O)(=O)c2cccc(C(=O)Nc3nnc(C)s3)c2)cc1,0,1%,1%[9.24 µM],-27%,?
Cn1ccnc1Sc1nc(Nc2cccc(Cl)c2)nc(N2CCOCC2)n1,1,0%,3%,-1%,4%
COc1ccccc1CCc1nc2ccccc2n1C1CCN(C(=O)c2cn3ccsc3n2)CC1,·,·,·,9%[9.04 µM],-8%
CN(C)S(=O)(=O)N1CCN(c2ccc([N+](=O)[O-])c(N3CCCCC3)c2)CC1,22,16%,-5%,-26%,10µM*
CCN1C=CC(=C2C(=O)c3ccccc3C2=O)C=C1,?,11µM*,10µM*,16µM*,15µM*
CC1CCC(C(C)C)C(=O)/C1=C/c1ccc(N)cc1 (stereo not given),3,?,-5%,15µM*,13µM*
CS(=O)(=O)c1ncc(Cl)c(C(=O)Nc2ccc(OC(F)F)cc2)n1,-99*,13µM*,?,0.82µM*,1.2µM*
O=c1c2c([nH]n1-c1ccccc1)C[C@@H](C1CCCCC1)O[C@H]2c1ccc(F)cc1,14,?,?,2%,-22%
O=C(NCCc1ccccc1)[C@@H]1CC=C[C@@H]2CCN(C3CCCCC3)C(=O)[C@@H]21,-24,14%,9%,20µM*!,?
